{"source": "PubChem BioAssay (NCATS)", "note": "Results filed as inconclusive are left out. Values without a mark were called inactive. Calls of active or inactive are those of the source. Calls come from the whole dose curve. % is set by controls: 0 for no effect and ±100 for the full control effect; potency is the fitted concentration of half-maximal effect.", "data": [{"biological_target": "Nucleoprotein (Lymphocytic choriomeningitis virus (strain Armstrong)) (UniProt P09992)", "sequence (P09992 whole entry, looked up)": "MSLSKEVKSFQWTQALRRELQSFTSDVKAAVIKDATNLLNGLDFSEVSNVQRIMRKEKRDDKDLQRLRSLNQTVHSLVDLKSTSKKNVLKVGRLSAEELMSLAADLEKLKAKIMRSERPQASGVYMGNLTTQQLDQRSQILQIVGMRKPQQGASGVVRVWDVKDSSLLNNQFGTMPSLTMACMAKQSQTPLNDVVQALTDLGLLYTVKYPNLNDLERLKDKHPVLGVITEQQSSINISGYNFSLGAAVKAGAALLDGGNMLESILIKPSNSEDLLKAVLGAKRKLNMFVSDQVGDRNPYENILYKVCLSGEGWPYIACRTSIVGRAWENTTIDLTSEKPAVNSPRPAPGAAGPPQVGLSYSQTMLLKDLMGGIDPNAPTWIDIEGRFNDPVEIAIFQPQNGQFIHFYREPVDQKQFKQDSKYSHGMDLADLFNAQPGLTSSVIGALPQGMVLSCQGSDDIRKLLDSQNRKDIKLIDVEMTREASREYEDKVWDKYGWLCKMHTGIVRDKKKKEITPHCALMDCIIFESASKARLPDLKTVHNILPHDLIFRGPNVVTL", "experiment": "qHTS for Inhibitors of the Functional Ribonucleoprotein Complex (vRNP) of Lymphocytic Choriomeningitis Arenaviruses (LCMV): LCMV Primary Screen - GLuc reporter signal (AID 1347086); note: nearly all actives have a fitted effect of over 70% in size", "details": "LCMV minigenome vRNP cell assay, Gaussia luciferase reporter; series mostly up to 57.5 µM; activity change, negative = inhibition: at the top concentration", "values": [{"compound": "Cc1c(O)ccoc1=O", "activity change, negative = inhibition": "25.4%"}, {"compound": "CCCCCCC[C@@H](C/C=C/CCC(=O)N(C)C/C(=C/Cl)C/C(=C\\C(=O)N1CC(OC)=CC1=O)OC)OC", "activity change, negative = inhibition": "3.9%"}, {"compound": "CC/C=C\\CC1=C(C)CCC1=O", "activity change, negative = inhibition": "21.3% [at 115 µM]"}, {"compound": "C/C=C1\\NC(=O)[C@H](C)NC(=O)[C@@H](NC(=O)[C@H](Cc2ccc(O)cc2)NC(=O)[C@@H](NC(=O)/C(C)=C/C)C(C)C)[C@@H](C)OC(=O)[C@H](CC(C)C)NC(=O)[C@@H](CCC(=O)O)NC1=O", "activity change, negative = inhibition": "-3.75%"}, {"compound": "Cc1c(O)c(C)c2c(c1O)C(=O)C[C@@H](c1ccccc1)O2", "activity change, negative = inhibition": "21.1%"}, {"compound": "CCCC(=O)C(C)=O", "activity change, negative = inhibition": "13.6% [at 115 µM]"}, {"compound": "COc1ccc(C2OCC3(O)C(c4ccc(OC)c(OC)c4)OCC23)cc1OC", "note": "(stereo not given)", "activity change, negative = inhibition": "-0.13%"}, {"compound": "CN1c2c(nc(N)[nH]c2=O)NCC1CNc1ccc(C(=O)NC(CCC(=O)O)C(=O)O)cc1", "note": "(stereo not given)", "activity change, negative = inhibition": "6.77%"}, {"compound": "CCCC(=O)OCc1ccccc1", "activity change, negative = inhibition": "-0.835% [at 115 µM]"}, {"compound": "C=CC1CN2CCC1CC2C(O)c1ccnc2ccc(OC)cc12", "note": "(stereo not given)", "activity change, negative = inhibition": "13.8%"}, {"compound": "CC(C)CCC[C@@H](C)[C@@H]1CC[C@H]2C3=CC=C4CC(O)CC[C@]4(C)[C@H]3CC[C@@]21C", "note": "(stereo not given in full)", "activity change, negative = inhibition": "-8.14%"}, {"compound": "CS[C@H]1SC[C@@H]2C(=O)N(C)[C@H](C(C)C)C(=O)OC[C@H](NC(=O)c3cnc4ccccc4n3)C(=O)N[C@H](C)C(=O)N(C)[C@@H]1C(=O)N(C)[C@H](C(C)C)C(=O)OC[C@H](NC(=O)c1cnc3ccccc3n1)C(=O)N[C@H](C)C(=O)N2C", "Potency": "0.0172 µM (active)"}, {"compound": "CCCCCCCCCCCC(=O)c1c(O)cccc1O", "activity change, negative = inhibition": "10.2%"}, {"compound": "Oc1cc(O)cc(-c2cc3ccc(O)cc3o2)c1", "activity change, negative = inhibition": "-12.1%"}, {"compound": "CC1CCC(C(C)[C@H]2CCC3C4CC(=O)C5C[C@@H](O)CC[C@]5(C)C4CC[C@@]32C)=NC1", "note": "(stereo not given in full)", "activity change, negative = inhibition": "2.53%"}, {"compound": "O=c1ccc2cc3ccoc3cc2o1", "activity change, negative = inhibition": "15.1%"}, {"compound": "CC[C@@H](O)C[C@H]1CCC[C@@]2(C[C@@H]3OC(=O)/C=C/[C@@](C)(O)[C@@H](O)[C@H](C)[C@@H](O)[C@H](OC4CCC(N(C)C)C(C)O4)[C@@H](O)[C@](C)(O)CCCCC/C=C/[C@@H]4CC(C)(C)O[C@@]4(O)C[C@H](O2)[C@H]3C)O1", "note": "(stereo not given in full)", "activity change, negative = inhibition": "-110%"}, {"compound": "Cn1cnc2c(ncn2[C@@H]2O[C@H](CO)[C@@H](O)[C@H]2O)c1=N", "activity change, negative = inhibition": "19%"}, {"compound": "CCCCCc1cccc(=O)o1", "activity change, negative = inhibition": "25.4%"}, {"compound": "CC(CCC(=O)O)C1CCC2C3CC(O)C4CC(O)CC[C@]4(C)C3CCC12C", "note": "(stereo not given in full)", "activity change, negative = inhibition": "21.1%"}, {"compound": "COc1ccc(C[C@@H](C)[C@@H](C)Cc2ccc(OC)c(OC)c2)cc1OC", "Potency": "24.3 µM (active)"}, {"compound": "COc1ccc2c(Oc3ccc(NC(=O)c4c(C)n(CC(C)(C)O)n(-c5ccccc5)c4=O)nc3)ccnc2c1", "activity change, negative = inhibition": "0.0251%"}, {"compound": "CCCCCCCCOC(C)=O", "activity change, negative = inhibition": "9.68% [at 115 µM]"}, {"compound": "C#CCCC/C(=C\\C(=O)N(C)[C@H](C(=O)N(C)[C@H](C(=O)N(C)[C@H](C(=O)N(C)[C@H](C(N)=O)C(C)C)C(C)C)C(C)C)C(C)C)OC", "activity change, negative = inhibition": "1.53%"}, {"compound": "CC1CCC[C@H](O)CCCCCc2cc(O)cc(O)c2C(=O)O1", "note": "(stereo not given in full)", "activity change, negative = inhibition": "-1.66%"}, {"compound": "CCCCCCCCCCCCCC", "activity change, negative = inhibition": "15.7% [at 115 µM]"}, {"compound": "CC1C(c2ccccc2)OC(=O)N1C", "note": "(stereo not given)", "activity change, negative = inhibition": "23.5%"}, {"compound": "O=C(/C=C/c1ccc(O)c(O)c1)c1ccc(O)cc1O", "activity change, negative = inhibition": "6.38%"}, {"compound": "COc1cc(C/C=C\\c2ccccc2)c(OC)cc1O", "activity change, negative = inhibition": "5.65%"}, {"compound": "COc1ccc(CNC(=S)NCc2ccc(OC)cc2)cc1", "activity change, negative = inhibition": "3.82%"}, {"compound": "O=C1C=C(O)c2c(O)cc(O)c(O)c2C1=O", "activity change, negative = inhibition": "-1.37%"}, {"compound": "CCCCC[C@H](O)/C=C/C=C\\C/C=C\\C=C\\[C@@H](O)CCCC(=O)O", "activity change, negative = inhibition": "18.8% [at 0.757 µM]"}, {"compound": "O=C(OCC1OC(Oc2ccc(O)cc2)C(O)C(O)C1O)c1ccccc1", "note": "(stereo not given)", "activity change, negative = inhibition": "11%"}, {"compound": "CC(c1c(O)c2ccccc2[nH]c1=O)C1(C)CCC(O)C(C)(C)O1", "note": "(stereo not given)", "activity change, negative = inhibition": "-2.38%"}, {"compound": "C[C@@]12C[C@@]3(O)O[C@@H](O1)[C@]1(COC(=O)c4ccccc4)[C@@H]3C[C@@]12O[C@@H]1O[C@H](CO)[C@@H](O)[C@H](O)[C@@H]1O", "activity change, negative = inhibition": "27.5%"}, {"compound": "N[C@@H](CCCCNC(=O)CCCC[C@@H]1SC[C@H]2NC(=O)N[C@H]12)C(=O)O", "activity change, negative = inhibition": "39.4%"}, {"compound": "CC12C=CC(=O)C=C1CCC1C2C(=O)CC2(C)C(=O)CCC12", "note": "(stereo not given)", "activity change, negative = inhibition": "-17%"}, {"compound": "COc1cc2cc(Oc3ccc4ccc(=O)oc4c3)c(=O)oc2cc1O[C@@H]1O[C@H](CO)[C@@H](O)[C@H](O)[C@H]1O", "activity change, negative = inhibition": "25.9%"}, {"compound": "CC(C)(O)Cc1ccccc1", "activity change, negative = inhibition": "1.76% [at 115 µM]"}, {"compound": "Cc1c(O)c2ccccc2oc1=O", "activity change, negative = inhibition": "20.5%"}]}]}
